These results are taken from PubChem BioAssay (EPA / NIEHS).

Inconclusive results are not listed. Some compounds were tested as several samples or in several runs, with calls that do not always agree. Activity calls are given as the source filed them. The calls were made as follows, unless noted: active = hit-call score of the fitted dose curve at least 0.9, where 1 is the maximum; inactive = score below 0.9.

The nature of assay [1]: ATG_TAL_CIS: Attagene CIS-FACTORIAL HepG2 Assay for human TAL Basal Promoter (AID 2282966).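 Also: background control endpoint measuring basal TAL promoter reporter mRNA not a specific factor.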 To be noted: HepG2 Attagene cis-factorial TAL promoter reporter; actives raise or lower the signal. In a few lines:
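Basal-promoter background-control endpoint from a multiplexed HepG2 reporter panel. Cells were exposed 24 h, then reporter mRNA was read by RT-PCR/CE fluorescence and fitted in both directions relative to DMSO.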

Assay [2] is described as follows: ATG_VDRE_CIS: Attagene CIS-FACTORIAL HepG2 Assay for human Vitamin D Receptor Element (VDRE) (AID 2282968). To be noted: HepG2 VDRE cis-reporter transcription, actives raise or lower the signal. In short, it runs like this: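 Readout is VDRE-driven reporter mRNA reflecting endogenous factor activity in human HepG2 cells, sampled 24 h post-dose. Quantification used labelled RT-PCR products separated by capillary electrophoresis; bidirectional analysis relative to DMSO.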

For assay [3], the target named is Nuclear receptor subfamily 1 group I member 3 (Homo sapiens) (UniProt Q14994). The assay is described as follows: ATG_CAR_TRANS: Attagene TRANS-FACTORIAL HepG2 Assay for human Constitutive Androstane Receptor (CAR) (AID 2282969; active = hit-call score of the fitted dose curve at least 0.9, where 1 is the maximum;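 also: activators raise reporter mRNA above DMSO so AC50 marks induction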). To be noted: HepG2 Attagene TRANS-FACTORIAL CAR reporter. In short, it runs like this: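 Signal is reporter mRNA induction relative to DMSO, measured 24 h after dosing by RT-PCR with fluorescent primer extension and capillary electrophoresis. Human HepG2 liver cells carried transiently transfected chimeric NR-Gal4/GAL4-UAS reporter constructs.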

In assay [4] the target is Steroid hormone receptor ERR1 (Homo sapiens) (UniProt P11474). Kind of assay: ATG_ERRa_TRANS: Attagene TRANS-FACTORIAL HepG2 Assay for human Estrogen-Related Receptor alpha (ERRa) (AID 2282971; active = hit-call score of the fitted dose curve at least 0.9, where 1 is the maximum). To be noted: HepG2 Attagene TRANS reporter, ERRa transactivation. In a few lines: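 HepG2 cells transiently transfected with GAL4-UAS reporter units and chimeric NR-Gal4 constructs; after 24 hour compound incubation, reporter mRNA quantified by RT-PCR, fluorescent labelling and capillary electrophoresis, gain of signal versus DMSO.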

In assay [5] the target is X-box-binding protein 1 (Homo sapiens) (UniProt P17861). Kind of assay: ATG_Xbp1_CIS: Attagene CIS-FACTORIAL HepG2 Assay for human X-box Binding Protein 1 (XBP1) (AID 2282972). The settings on record: HepG2 XBP1 cis-element reporter, Attagene multiplex; actives raise or lower the signal. In short, it runs like this:
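Reporter transcripts were quantified by RT-PCR with fluorescent primer extension and capillary electrophoresis after 24 h chemical exposure. Cells: transiently transfected HepG2 carrying cis-regulated reporter constructs; data fitted bidirectionally relative to DMSO.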

Assay [6] can be described thus: ATG_M_19_TRANS: Attagene TRANS-FACTORIAL HepG2 Assay for M19 Transcription Factor (Internal Marker) (AID 2282974; active = hit-call score of the fitted dose curve at least 0.9, where 1 is the maximum). To be noted: HepG2 Attagene TRANS-FACTORIAL M19 internal marker reporter. In short, it runs like this: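 Using RT-PCR and capillary electrophoresis, reporter mRNA from transiently transfected human HepG2 cells was quantified following 24 h exposure; activity was fitted in the positive direction against DMSO.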

Assay [7] can be described thus: ATG_Hpa5_TRANS: Attagene TRANS-FACTORIAL HepG2 Assay for human GAL4-Hpa5 Hepatocyte Transcription Factor Basal Promoter (AID 2282975; active = hit-call score of the fitted dose curve at least 0.9, where 1 is the maximum;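 also: hits are increases in reporter mRNA over DMSO baseline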). To be noted: HepG2 Attagene GAL4-Hpa5 transcription reporter. In a few lines: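 Gain-of-signal versus DMSO is fitted for reporter mRNA quantified by RT-PCR and capillary electrophoresis after 24 h exposure. This endpoint is an internal background marker in transiently transfected HepG2 cells carrying GAL4-UAS reporter units.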

Assay [8] has as its target Estrogen receptor (Homo sapiens) (UniProt P03372). The assay is described as follows: ATG_ERa_TRANS: Attagene TRANS-FACTORIAL HepG2 Assay for human Estrogen Receptor alpha (ERa) (AID 2282970; active = hit-call score of the fitted dose curve at least 0.9, where 1 is the maximum). The settings on record: HepG2 Attagene TRANS ERa GAL4 reporter, mRNA. In a few lines:
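Gal4-fusion ERa transactivation, measured as reporter transcript level in transiently transfected HepG2 cells. Exposure 24 h; RT-PCR plus capillary electrophoresis with fluorescence detection.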

The target in assay [9] is Androgen receptor (Homo sapiens) (UniProt P10275). Kind of assay: ATG_AR_TRANS: Attagene TRANS-FACTORIAL HepG2 Assay for human Androgen Receptor (AR) (AID 2282973; active = hit-call score of the fitted dose curve at least 0.9, where 1 is the maximum). To be noted: HepG2 Attagene TRANS-FACTORIAL AR reporter transcription. On the procedure: ATG_TRANS is a cell-based, multiplexed-readout assay that uses HepG2, a human liver cell line, with measurements taken at 24 hours after chemical dosing in a 24-well plate.ATG_AR_TRANS is one of 30 assay component(s) measured or calculated from the ATG_TRANS assay. It is designed to make measurements of mRNA induction, a form of inducible reporter, as detected with fluorescence intensity signals by Reverse transcription polymerase chain reaction (RT-PCR) and Capillary electrophoresis technology.Data from the assay component ATG_AR_TRANS was analyzed into 1 assay endpoint. This assay endpoint, ATG_AR_TRANS, was analyzed in the positive analysis fitting direction relative to DMSO as the negative control and baseline of activity. Using a type of inducible reporter, measures of mRNA for gain-of-signal activity can be used to understand the reporter gene at the transcription factor-level as they relate to the gene AR. Furthermore, this assay endpoint can be referred to as a primary readout, because this assay has produced multiple assay endpoints where this one serves a reporter gene function. To generalize the intended target to other relatable targets, this assay endpoint is annotated to the nuclear receptor intended target family, where the subfamily is steroidal.
Human liver HepG2 cells are transiently transfected with multiple reporter transcription units (MRTUs) in 6-well plates using FuGene 6 reagent (Roche; 3 ml FuGene/1 mg DNA). The MRTU constructs are regulated by a cis-regulating element (promoter). […] A major difference between the CIS and TRANS system is that in CIS activities of endogenous TFs are measured, whereas the TRANS assay evaluates changes in activities of exogenous, chimeric NR-Gal4 proteins. […] At the end of 24 hour incubation, total RNA was isolated using TriZol reagent (Invitrogen). The isolated RNA is then reverse-transcribed using oligo(dT) primer and Mo-MLV reverse transcriptase (Invitrogen) with DNAse I (Ambion) treatment for 30 min. The one-tenth of the produced cDNA was amplified by PCR using Taq DNA polymerase (Invitrogen) and two reporter sequence-specific primers. The PCR products were fluorescently labeled by primer extension with 6-arboxyfluorescein (6-FAM) 5'-labeled reporter sequence-specific primer (2 min at 95 C, 20 s at 68 C and 10 min at 72 C) and these products were digested with 5U of HpaI (New England Biolabs) for 2h at 37 C. The fragments were purified using Qiaquick PCR columns (Qiagen), analyzed on an ABI 3130xL genetic analyzer (Applied Biosystems) with peak positions identified by using a set of X-rhodamine (ROX)-labeled MapMarker1000 molecular weight standards (BioVentures). The raw capillary electrophoresis data was processed using Attagraph software (Attagene).

Sequence of Nuclear receptor subfamily 1 group I member 3 (Homo sapiens) (Q14994 whole entry, looked up, the tested form may be a part): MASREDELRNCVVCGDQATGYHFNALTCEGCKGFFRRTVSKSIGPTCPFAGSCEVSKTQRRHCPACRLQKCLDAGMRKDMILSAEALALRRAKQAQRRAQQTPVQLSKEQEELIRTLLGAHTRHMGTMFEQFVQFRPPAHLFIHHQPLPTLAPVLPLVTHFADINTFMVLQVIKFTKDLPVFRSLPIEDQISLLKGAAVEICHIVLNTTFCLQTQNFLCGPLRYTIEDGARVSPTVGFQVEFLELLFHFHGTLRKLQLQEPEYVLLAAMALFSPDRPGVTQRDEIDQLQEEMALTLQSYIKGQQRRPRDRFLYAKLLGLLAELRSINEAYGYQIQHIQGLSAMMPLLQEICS
Sequence of Estrogen receptor (Homo sapiens) (P03372 whole entry, looked up, the tested form may be a part): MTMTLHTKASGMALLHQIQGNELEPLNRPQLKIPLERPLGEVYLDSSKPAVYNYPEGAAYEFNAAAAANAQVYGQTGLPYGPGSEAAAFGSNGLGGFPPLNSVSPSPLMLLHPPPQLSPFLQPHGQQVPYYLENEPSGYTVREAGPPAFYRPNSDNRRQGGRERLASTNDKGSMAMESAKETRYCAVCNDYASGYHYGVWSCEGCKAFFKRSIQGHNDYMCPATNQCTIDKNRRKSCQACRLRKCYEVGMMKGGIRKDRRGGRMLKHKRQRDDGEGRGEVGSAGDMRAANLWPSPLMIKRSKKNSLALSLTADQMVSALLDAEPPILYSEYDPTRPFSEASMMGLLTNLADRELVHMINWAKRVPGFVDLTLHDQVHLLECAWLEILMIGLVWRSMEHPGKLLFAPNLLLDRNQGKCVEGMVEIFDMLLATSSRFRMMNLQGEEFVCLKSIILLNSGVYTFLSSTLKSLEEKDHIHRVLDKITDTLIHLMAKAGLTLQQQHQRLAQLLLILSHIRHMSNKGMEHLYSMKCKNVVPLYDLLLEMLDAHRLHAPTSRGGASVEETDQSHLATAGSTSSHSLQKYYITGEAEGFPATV
Sequence of Steroid hormone receptor ERR1 (Homo sapiens) (P11474 whole entry, looked up, the tested form may be a part): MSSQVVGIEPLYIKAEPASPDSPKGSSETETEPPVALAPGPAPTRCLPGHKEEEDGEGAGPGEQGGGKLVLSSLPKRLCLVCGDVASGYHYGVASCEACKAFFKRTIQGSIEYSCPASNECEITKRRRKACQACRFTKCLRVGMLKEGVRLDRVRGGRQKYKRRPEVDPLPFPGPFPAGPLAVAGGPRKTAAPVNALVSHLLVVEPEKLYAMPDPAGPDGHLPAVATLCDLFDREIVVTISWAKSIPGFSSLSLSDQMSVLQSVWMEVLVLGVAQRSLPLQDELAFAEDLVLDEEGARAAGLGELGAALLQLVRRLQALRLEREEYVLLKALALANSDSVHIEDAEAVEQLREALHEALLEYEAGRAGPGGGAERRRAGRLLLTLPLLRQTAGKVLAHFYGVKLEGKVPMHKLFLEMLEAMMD
Sequence of X-box-binding protein 1 (Homo sapiens) (P17861 whole entry, looked up): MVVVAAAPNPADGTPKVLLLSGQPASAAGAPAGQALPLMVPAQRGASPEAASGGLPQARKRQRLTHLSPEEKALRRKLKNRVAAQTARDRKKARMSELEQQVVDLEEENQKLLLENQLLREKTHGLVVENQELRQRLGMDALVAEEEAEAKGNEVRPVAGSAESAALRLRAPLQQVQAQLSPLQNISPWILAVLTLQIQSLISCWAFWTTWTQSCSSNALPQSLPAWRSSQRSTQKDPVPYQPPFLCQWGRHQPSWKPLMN
Sequence of Androgen receptor (Homo sapiens) (P10275 whole entry, looked up): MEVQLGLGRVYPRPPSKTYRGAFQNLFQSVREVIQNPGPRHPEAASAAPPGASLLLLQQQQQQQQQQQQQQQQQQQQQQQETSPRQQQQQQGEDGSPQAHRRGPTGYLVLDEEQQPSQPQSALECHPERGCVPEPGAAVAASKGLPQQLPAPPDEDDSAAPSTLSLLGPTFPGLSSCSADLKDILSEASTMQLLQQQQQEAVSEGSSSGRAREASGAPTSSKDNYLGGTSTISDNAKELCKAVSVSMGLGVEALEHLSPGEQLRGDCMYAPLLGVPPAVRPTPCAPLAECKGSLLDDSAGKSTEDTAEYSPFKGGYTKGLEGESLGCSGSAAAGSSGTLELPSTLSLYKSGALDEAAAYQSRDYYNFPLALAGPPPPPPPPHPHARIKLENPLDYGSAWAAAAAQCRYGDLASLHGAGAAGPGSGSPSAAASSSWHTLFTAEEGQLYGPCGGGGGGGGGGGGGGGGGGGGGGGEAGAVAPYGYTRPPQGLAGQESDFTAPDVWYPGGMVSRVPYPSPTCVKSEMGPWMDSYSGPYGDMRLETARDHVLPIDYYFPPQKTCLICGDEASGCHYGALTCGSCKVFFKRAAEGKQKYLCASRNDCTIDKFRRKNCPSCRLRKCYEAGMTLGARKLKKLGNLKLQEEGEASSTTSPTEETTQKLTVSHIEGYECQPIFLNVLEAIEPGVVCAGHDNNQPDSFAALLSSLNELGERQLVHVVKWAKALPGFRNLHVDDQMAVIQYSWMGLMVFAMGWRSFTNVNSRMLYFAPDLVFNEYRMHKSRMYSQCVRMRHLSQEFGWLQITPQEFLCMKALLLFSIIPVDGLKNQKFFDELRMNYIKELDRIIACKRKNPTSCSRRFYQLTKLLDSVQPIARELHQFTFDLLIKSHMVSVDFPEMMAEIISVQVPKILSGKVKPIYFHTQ

As for `CCOc1nc(NC)nc(NC(=O)NS(=O)(=O)c2ccccc2C(=O)OC)n1`, the call in assay [1], in assay [2], in assay [3], in [4], in assay [5] and in assay [6] was inactive. Further, the call in assay [7] was inactive.

For orientation: AC50 means the concentration at which the activity in the assay is half-maximal. As for `CCCN(CCOc1c(Cl)cc(Cl)cc1Cl)C(=O)n1ccnc1`, the compound was called inactive in [1], in [3], in [4], in [5], in assay [6] and in assay [7]. Also, in assay [5], the half-maximal activity concentration (AC50) was 19.5 µM (active).

`O=S(=O)(O)C(F)(F)C(F)(F)C(F)(F)C(F)(F)C(F)(F)C(F)(F)C(F)(F)C(F)(F)F`: the compound was called inactive in [1], in assay [2], in assay [4], in assay [5], in assay [6] and in assay [7]. In addition, in assay [6], the half-maximal activity concentration (AC50) was 100 µM (active).

Consider `CC(C)(C)C(O)/C(=C\c1ccc(Cl)cc1Cl)n1cncn1` (configuration not stated), for which the outcome in assay [1], in [2], in [3], in assay [8], in assay [5] and in [6] was inactive.

Take `N#Cc1c(Cl)c(Cl)c(Cl)c(C#N)c1Cl`: the call in assay [1], in [3], in assay [8], in [5], in assay [6] and in assay [7] was inactive. Also, the AC50 in assay [2] is 0.267 µM (active).

With `COP(=O)(OC)OC=C(Cl)Cl`, the compound was called inactive in assay [1] and in assay [8]. Further, the AC50 in [5] is 25.1 µM (active).

For the compound `Cc1[nH]c(=O)n(C(C)(C)C)c(=O)c1Cl`, the call in assay [1], in assay [3], in assay [8], in [9], in assay [6] and in assay [7] was inactive. In addition, the AC50 in assay [5] is 27.4 µM (active).

Turning to `CC1(c2ccc(Oc3ccccc3)cc2)OC(=O)N(Nc2ccccc2)C1=O` (configuration not stated), the compound was classed as inactive in [1], in assay [8], in assay [4], in assay [5] and in assay [6]. Further, the AC50 in assay [2] is 2.16 µM (active).

Consider `C[C@H]1[C@H](c2ccc(Cl)cc2)SC(=O)N1C(=O)NC1CCCCC1`, for which the call in assay [1], in assay [3], in [8], in assay [5] and in [7] was inactive. Besides, in assay [2], the AC50 was 13.7 µM (active).

Take `CNC(=O)CSP(=S)(OC)OC`: the compound was classed as inactive in [1], in [2], in assay [3], in [8], in assay [5] and in assay [7].

In the case of `COP(=S)(OC)Oc1ccc([N+](=O)[O-])cc1`, the result in [1], in assay [2], in assay [3], in assay [8], in [5] and in [6] was inactive.

With `CCC(C)(NC(=O)c1cc(Cl)c(C)c(Cl)c1)C(=O)CCl` (configuration not stated), the result in assay [1], in [3], in [8], in [4], in assay [5] and in assay [6] was inactive. The result in assay [7] was inactive.

As for `O=C(O)COc1ccc(Cl)cc1Cl`, the compound was called inactive in assay [1], in [2], in [5], in [6] and in [7].

As to `CCN(CC)C(=O)SCc1ccc(Cl)cc1`, the outcome in assay [1], in assay [4], in [5], in assay [6] and in assay [7] was inactive. For the same compound, the AC50 in [2] was 24.8 µM (active); in [8] it was 32.4 µM (active).
